± gives the standard deviation.
tested on: EfPiwi piRISC loaded with L1MC piRNA (26 nt); experiment: pre-steady-state target cleavage rate (min^-1); auxiliary factor: 500 nM Ephydatia muelleri Gtsf1; guide: L1MC piRNA 5'p-UAACUAAAUACUAUGCAAGCUGUAGG; MIWI and MILI are mouse PIWI proteins and EfPiwi is from a freshwater sponge; tags in brackets are library labels; higher = faster piRNA-guided slicing of the target
Method in brief: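 Active affinity-purified piRISC carrying one synthetic guide (1 nM) was mixed with a transcribed, DNA-blocked target RNA library […] in HEPES–potassium acetate buffer at 33 °C for 0–8 or 0–960 min, with or without 500 nM GTSF1 partner protein. Uncleaved targets were then sequenced and normalised to depth and to weakly complementary targets. Three trials were pooled, and k3 was capped at 0.0001 min^-1. A burst-and-steady-state fit was applied to obtain the pre-steady-state cleavage rate.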

Sequence	pre-steady-state target cleavage rate
UCCUGGAUGUCGAACCAUAGAUAUUAGUUA	< 0.0001
UCCUGGAACAGCUUCGCAUAGUAUUUAGUUA	0.0367 ± 0.008
UCCUGGAUCAGCUUGCCUAGUAUUUAGUUA	0.0512 ± 0.011
UCCUGCUUGAGCUUGCAUAGUAUUUUCAAA	0.00207 ± 0.0018
UCCUGGAUGUGCUUGCCUAGUAUUUAGUUA	0.00934 ± 0.0027
UCCUGCUACAGACUUGCAUAGUAUUUAGUUA	0.00603 ± 0.0024
UCCUGGAACAGCUUGCAUAGUGUUUAGUUA	0.0084 ± 0.0024
UCCUGGAUGAGCUUCCAUAGUAUUUAGUAA	0.00253 ± 0.0019
UCCUGGAUGUGCUUGCAUAGUAUUUACAAA	0.00369 ± 0.0033
UCCUGGAACAGCUUGCAAUAGUAUUUAGUUA	0.0183 ± 0.0054
UCCUGCUACAGCUUGCAUAGUAUUAAGAAA	0.00481 ± 0.0021
UCCUCCUACAGCUUGCCAUAGUAUUUAGUUA	0.00595 ± 0.0024
UCCUCCUACAGGUUGCUUAGUAUUUAGUUA	0.0231 ± 0.0065
UCCUGCUACAGCUUGCAUAGUAUUUAAUUA	0.00612 ± 0.0025
UCCUGGAUCAGCUAGCUUAGUAUUUAGUUA	0.00676 ± 0.0036
UCCUGGAACAGCUCGCAUAGUAUUUAGUUA	0.0171 ± 0.0048
UCCUGCUACAGCUUGCAUAGUAAUUUCAAA	0.00378 ± 0.0027
UCCUGGUACAAGCUUGCAUAGUAUUUAGUUA	0.0481 ± 0.014
UCCUGGUACAGCUUGCAUAGUAUUUAGUCUA	0.00521 ± 0.0031
UCCUCCUACAGCUUGCAAAGUUUUUAGUUA	0.00281 ± 0.0022
UCCUGGAACAGCUUGCAUAGUAUAAAGUUA	0.00389 ± 0.0023
UCCUGGAUGUCCUUGCAUAGUAUUUAGUA	0.00759 ± 0.0039
UCCUGGAUGUCGAAGGAUACUAUUUAGUUA	< 0.0001
UCCUGCUUCAGCUUGCAUAGUAUUUUCAAA	0.00362 ± 0.0023
